An excerpt weighted towards active compounds, which were near 10% of everything screened.
NIH3T3 tox: Cytotoxic Profiling in NIH 3T3 Cell Line of Diverse Libraries Using Quantitative High-Throughput Screening; NIH 3T3 viability, CellTiter-Glo ATP luminescence, 48-72 h; Potency, µM (series often up to 96.7 µM), for the others: at the highest dose activity change, negative = cytotoxicity, hits mostly inhibitors; 94,000 compounds, 4.3% hits; AID 1345082, 2018; note: nearly all actives have a fitted effect of over 55% in size
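Cytotoxicity was measured by CellTiter-Glo ATP luminescence after 48 or 72 h compound exposure at 37 °C. Mouse NIH 3T3 fibroblasts were seeded at 400 cells/well and dosed by 23 nL pin transfer.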
NPR1 antag: Natriuretic polypeptide receptor (hNpr1) antagonism - Primary qHTS. Atrial natriuretic peptide receptor 1 (Homo sapiens), P16066. HEK293 hNpr1 GloSensor cGMP, ANP-stimulated luminescence. Potency, µM (top dose mostly 46.3 µM), without a hit: at the top dose activity change, negative = inhibition, actives largely listed as inhibitors. 76,000 compounds, 1.6% hits; calls by dose curve; note: nearly all actives have a fitted effect of over 60% in size
Target sequence (P16066 whole entry, looked up): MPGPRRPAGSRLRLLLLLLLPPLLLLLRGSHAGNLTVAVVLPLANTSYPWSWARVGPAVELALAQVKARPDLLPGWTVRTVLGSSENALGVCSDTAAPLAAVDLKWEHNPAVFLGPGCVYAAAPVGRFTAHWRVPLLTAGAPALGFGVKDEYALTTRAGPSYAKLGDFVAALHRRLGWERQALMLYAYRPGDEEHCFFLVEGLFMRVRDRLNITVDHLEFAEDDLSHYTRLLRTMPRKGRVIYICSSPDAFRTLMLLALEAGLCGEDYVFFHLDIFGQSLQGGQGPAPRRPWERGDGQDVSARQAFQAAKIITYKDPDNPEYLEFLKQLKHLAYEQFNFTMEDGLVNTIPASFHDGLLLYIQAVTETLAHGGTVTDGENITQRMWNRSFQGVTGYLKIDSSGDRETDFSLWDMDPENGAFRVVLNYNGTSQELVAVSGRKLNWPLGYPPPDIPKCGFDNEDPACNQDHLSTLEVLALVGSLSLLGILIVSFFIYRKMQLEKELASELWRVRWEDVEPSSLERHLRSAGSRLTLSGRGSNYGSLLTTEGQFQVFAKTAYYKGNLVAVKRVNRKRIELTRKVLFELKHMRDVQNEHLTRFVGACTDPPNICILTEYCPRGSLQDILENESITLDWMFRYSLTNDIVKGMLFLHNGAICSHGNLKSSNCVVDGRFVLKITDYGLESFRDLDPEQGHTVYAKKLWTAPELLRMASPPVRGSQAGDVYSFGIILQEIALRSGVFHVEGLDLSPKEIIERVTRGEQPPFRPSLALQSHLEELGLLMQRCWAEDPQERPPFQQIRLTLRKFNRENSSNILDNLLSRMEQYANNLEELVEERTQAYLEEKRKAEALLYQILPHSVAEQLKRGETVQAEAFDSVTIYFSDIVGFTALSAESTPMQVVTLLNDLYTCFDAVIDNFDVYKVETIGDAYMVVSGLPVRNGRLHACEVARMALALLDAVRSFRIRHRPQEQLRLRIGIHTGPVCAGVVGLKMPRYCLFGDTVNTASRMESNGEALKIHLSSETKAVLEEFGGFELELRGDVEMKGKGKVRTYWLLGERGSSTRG
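Compound pre-incubated 30 min at room temperature on GloSensor-loaded HEK293 cells stably carrying hNpr1 and the pGS-40F cGMP biosensor. Stimulation uses hNppA at 0.1 nM final; luminescence is taken at baseline and 20 min post-agonist.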
Luciferase inh: Firefly luciferase inhibition profiling of diverse chemical library using quantitative high-throughput screening; Potency, µM (top dose mostly 115 µM), usual class: inhibitors; AID 1347043, 2019; 76,000 compounds, 2.5% hits; purified P. pyralis luciferase, luminescence, biochemical; Luciferin 4-monooxygenase (Photinus pyralis), P08659; note: nearly all actives have a fitted effect of over 65% in size
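Purified 10nM P. pyralis luciferase with 10uM D-luciferin and 10uM ATP in 50mM Tris acetate pH 7.5, 10mM Mg acetate, 0.01% Tween-20, 0.05% BSA. qHTS titration; luminescence read by CCD imager.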
HEK293 tox: Cytotoxic Profiling in HEK 293 Cell Line of Diverse Libraries Using Quantitative High-Throughput Screening | HEK 293 viability, ATP luminescence (CellTiter-Glo), 48-72 h | Potency, µM (top dose mostly 115 µM), without a hit: top-dose activity change, negative = cytotoxicity, actives largely listed as inhibitors | 94,000 compounds, 6.6% hits; note: nearly all actives have a fitted effect of over 60% in size
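HEK 293 cells at 250 cells/well were exposed to compounds by pintool transfer for 48 or 72 hr at 37 degree Celsius, 5% CO2. Viability was read as ATP-coupled luminescence with CellTiter-Glo after 10 min at room temperature.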
GPT2 inhibitor: Primary qHTS assay for inhibitors of Glutamate pyruvate transaminase 2 (GPT2). Alanine aminotransferase 2 (Homo sapiens), Q8TD30. Recombinant GPT2, coupled pyruvate oxidase/HRP Amplex Red fluorescence. Potency, µM (doses to about 57.7 µM), for the others: at the top dose activity change, negative = inhibition, hits mostly inhibitors. 100,000 compounds, 0.25% hits; note: nearly all actives have a fitted effect of over 60% in size
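Inhibition is scored from Amplex Red fluorescence generated when pyruvate oxidase and HRP act on pyruvate released by GPT2. Reactions contain 10ng/uL enzyme, 250uM a-KG and 2mM L-alanine and run 30 min at room temperature.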
Active calls of the source: *; i = inactive; u = inconclusive; x = no result shown; ! = not confirmed by another sample; [ ] = remark or other dose. Unless noted, calls come from the whole dose curve; as a rule, active = well fitted curve in the direction sought with a large enough effect; inconclusive = small, poorly fitted or top-dose-only effect, or another doubt; inactive = no such curve, though single readings can be large; an effect the other way counts as inactive or inconclusive. % is set by controls: 0 for no effect and ±100 for the full control effect; potency is the fitted concentration of half-maximal effect.

SMILES | NIH3T3 tox | NPR1 antag | Luciferase inh | HEK293 tox | GPT2 inhibitor
O=C(c1ccc(-c2ccc(N3CCCCCC3)nc2)cc1)N1CCCC1 | 31.6µM* | u | u | 28.2µM* | 1.5%
COc1cccc(-c2cc(C3CCN(C(=O)c4cc(C)ccc4C)CC3)[nH]n2)c1 | u | u | i | 39.8µM* | 0.5%
CNC(=O)c1cc(C2CC2)nc2onc(C3CCCN3C(=O)Cc3ccccn3)c12 (configuration not stated) | -15.9% | x | x | -11.4% | x
COCCN[C@@H]1C[C@@H]2c3[nH]c4ccccc4c3C[C@@H](C(=O)OC)N2[C@H](c2cccc(OC)c2)C1 | u | u | i | 22.4µM* | u
O=C(c1ccc(F)cc1)N1CCC(C(=O)N2CCC(c3nc4ccncc4[nH]3)C2)CC1 (configuration not stated) | i | x | x | 2.9% | -1.6%
O=C1COc2ccc(OCc3cccnc3)nc2CN1Cc1ccccc1F | u | u | i | 89.1µM* | 4.4%[88.5 µM]
Cc1noc(C)c1C(=O)N1CCC2(CC1)CN(C(=O)c1ccc(Cl)cc1)CCO2 | 6.31µM* | x | x | 0.1% | 0.9%
O=C(C1CCCC1)N1CC2(CCCN(Cc3c[nH]c4ccccc34)C2)Cc2ccccc21 (configuration not stated) | 25.1µM* | x | x | 22.4µM* | i
CCc1[nH]c2ccc(CNC(=O)Cc3cnc4c(C)cccn34)cc2c1C | u | 7.08µM* | u | u | i
CNC(=O)c1ccc(CC2CCN(C(C)=O)CC2)cc1 | -27.3% | 5.8% | i | -26.4% | -7.9%
CC(C)CCN1CCC(O)(c2csc(CN3CCc4ccccc4C3)n2)CC1 | 100µM* | 5.3%[70.6 µM] | i | 79.4µM* | -15.1%[88.5 µM]
Cn1ncc2c(C(=O)NCc3cccnc3)cc(-c3cccc(F)c3)nc21 | u | x | x | 79.4µM* | x
O=C(c1ccccc1)N1CCCC(C(=O)N2CCC(N3CCOC3=O)CC2)C1 (configuration not stated) | -11.2% | x | x | 0.3% | i
COc1cccc(C(=O)NC[C@@H]2CC[C@H]3C[C@@H]2C3(C)C)c1 | u | -1.3%[70.6 µM] | i | 89.1µM* | -3.1%[88.5 µM]
Cc1ccc(-c2ncc(C(=O)NCCN(C)C3CCCCC3)c(-c3ccncc3)n2)cc1 | 25.1µM* | 0.7% | i | 20µM* | i
Cc1c(F)cccc1NC(=O)N1CCCC(c2noc(COc3ccccc3F)n2)C1 (configuration not stated) | u | u | 14.1µM* | u | i
O=C(NCc1cccc(Cl)c1)c1ccc2nc(-c3ccncc3)oc2c1 | u | x | x | u | i
CCc1nc2c(c(-c3ccc(Cl)cc3)n1)CN(Cc1ccc(OC)cc1)CC2 | 35.5µM* | 1.6% | i | u | i
O=C(NCCc1ccccc1)NCC1CCC(=O)N(Cc2ccccc2)CC1 (configuration not stated) | -22.7% | x | x | -5.2% | -2.4%
O=C(c1ccncc1)N1CCC2(CC1)N=C(c1ccccc1)NO2 | i | 4.1% | i | 7.3% | i
Cc1ccsc1CN1CC(Oc2ccccc2C(=O)NCc2ccccc2)C1 | 39.8µM* | x | x | 39.8µM* | i
O=C(NCc1nnc2c(-c3nc(C4CC4)no3)cccn12)c1ccccc1Cl | -17.5% | 1.6% | i | -19.9% | i
Cc1nnc(-c2cc(Nc3cccc(N(C)C)c3)ccn2)n1C1CCCCC1 | u | -5.9%[70.6 µM] | i | 89.1µM* | i
COc1ccccc1C(=O)NC1CCN(c2ccnc3ccnn23)CC1 | u | x | x | u | 4.5%
CNc1ccc(-c2noc([C@@H]3CCCN3Cc3cnc4ccccc4c3)n2)cn1 | u | -18.7%[70.6 µM] | i | u | i
SMILES | NIH3T3 tox | NPR1 antag | Luciferase inh | HEK293 tox | GPT2 inhibitor
COc1cccc(NC(=O)Cn2c(=O)c(-c3noc(C)n3)c3n(c2=O)CCCC3)c1 | -8.5% | -0.5% | i | -8.4% | i
O=C1Nc2ccccc2CN(Cc2ccccc2)C12CCNC2 (configuration not stated) | 89.1µM* | x | x | u | -2.8%[88.5 µM]
CCc1noc(-c2cn(C3CCCN(C(=O)c4cc(Cl)ccc4F)C3)nn2)n1 (configuration not stated) | u | -19.3% | i | u | i
CC(C)NC(=O)c1nc2cccnc2n(C2CCCC2)c1=O | u | x | x | u | -12.3%[88.5 µM]
CSc1ccc(-c2ccc3c(c2)C(=O)N2CCN(C(=O)CCC(=O)O)C[C@@H]2C(=O)N3)cc1 | i | 2.6% | u | i | -6.3%
Cc1ccsc1C(=O)N1CCC2(CC1)CC(N(Cc1ccccc1)C1CC1)CCO2 (configuration not stated) | u | -26.5% | i | 39.8µM* | i
Cc1ccc(C2=NC3(CCN(C(=O)c4ccoc4)CC3)ON2)cc1 | -5.2% | -18.4% | 31.6µM* | -1.9% | -4.2%
COc1cccc(N2C(=O)NC(=NC3CCCCC3)C23CCCN(Cc2ccsc2)C3)c1 (configuration not stated) | 39.8µM* | x | x | u | 0.8%
COc1ccccc1-c1cccc(CN2CCC(NC(=O)N(C)C)CC2)c1 | u | x | x | 79.4µM* | i
Cc1noc(C)c1CN1CCc2nc(C(=O)NCc3ccccc3)oc2CC1 | -34.4%[138 µM] | -13.7%[70.6 µM] | i | u | -7.6%[88.5 µM]
O=C(Cc1ccccc1O)N1CCCC(CCc2c(F)cccc2F)C1 (configuration not stated) | u | -0.3% | i | u | 1.7%
O=C(NCCc1ccccc1)C1CCCN(Cc2cccc(-c3cccs3)c2)C1 (configuration not stated) | u | x | x | u | i
O=C(C1CC1)N1CCC2(CC1)CC(N(Cc1ccc(F)cc1)C1CC1)CCO2 (configuration not stated) | -27.0% | 15.4% | i | u | i
CCOC(=O)C1c2c(OC)ccc3c2C(=CC(C)(C)CO3)CN1C(C)=O (configuration not stated) | -32.4% | x | x | u | x
Cc1nn(-c2ccccc2)c(Oc2ccccc2)c1CCC(=O)NCC1CCCO1 (configuration not stated) | u | -13.2% | i | u | i
CCc1nc2c(c(-c3ccc(Cl)cc3)n1)CN(Cc1cccc(OC)c1)CC2 | 12.6µM* | 7.0% | i | u | i
Cc1cnc(C(=O)N2CCC(N3CC(OCC4CC4)C34CCOCC4)CC2)cn1 (configuration not stated) | -9.2% | x | x | -4.5% | -7.1%
CC(C)CNc1ccc2c(n1)C(C)(C(=O)NC(C)C)CN(Cc1ccccc1)C2 (configuration not stated) | 35.5µM* | u | i | 63.1µM* | 1.4%[88.5 µM]
COc1cc(-c2onc(C)c2C(=O)N2CCC(Cc3ccc4c(c3)OCO4)CC2)cc(OC)c1OC | u | -17.9% | i | u | -11.5%

High-throughput results as filed in PubChem BioAssay.
